In the library only some 0.49% were active in any assay of this set; here they are far more common.
Tb PGK inh = qHTS Assay to Find Inhibitors of Phosphoglycerate Kinase | PGK/GAPDH coupled, Kinase-Glo luminescence, 60 min | Potency, µM (titrated, usually from 57.5 µM), for inactives: at the top dose activity change, negative = inhibition, most hits filed as inhibitors | 380,000 tested, 0.043% active; also: potency is read from the fitted curve at half-maximal effect; % is scaled to controls: 0 for no effect and ±100 for the full control effect; nearly all actives have a fitted effect of over 60% in size
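Recombinant glycosomal PGK reaction used 1,3-bisphosphoglycerate generated in-well by GAPDH (100nM final) in 100mM TEA pH 7.6, 5mM MgCl2, 0.01% Tween-20. After 60 minutes at room temperature, ATP was read by Kinase-Glo Plus luminescence end-point.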
mIDH1 inhibitor = qHTS for Inhibitors of mutant isocitrate dehydrogenase 1 (IDH1): qHTS; Potency, µM (top dose mostly 76.6 µM), for the others: top-dose activity change, negative = inhibition, actives largely listed as inhibitors; AID 602179, 2012; 390,000 tested, 0.093% active; IDH1-R132H enzyme, NADPH consumption, diaphorase/resazurin fluorescence; Isocitrate dehydrogenase [NADP] cytoplasmic (Homo sapiens), O75874; also: potency is read from the fitted curve at half-maximal effect; % is scaled to controls: 0 for no effect and ±100 for the full control effect; nearly all actives have a fitted effect of over 65% in size
Target sequence (O75874 whole entry R132H, stated change not applied): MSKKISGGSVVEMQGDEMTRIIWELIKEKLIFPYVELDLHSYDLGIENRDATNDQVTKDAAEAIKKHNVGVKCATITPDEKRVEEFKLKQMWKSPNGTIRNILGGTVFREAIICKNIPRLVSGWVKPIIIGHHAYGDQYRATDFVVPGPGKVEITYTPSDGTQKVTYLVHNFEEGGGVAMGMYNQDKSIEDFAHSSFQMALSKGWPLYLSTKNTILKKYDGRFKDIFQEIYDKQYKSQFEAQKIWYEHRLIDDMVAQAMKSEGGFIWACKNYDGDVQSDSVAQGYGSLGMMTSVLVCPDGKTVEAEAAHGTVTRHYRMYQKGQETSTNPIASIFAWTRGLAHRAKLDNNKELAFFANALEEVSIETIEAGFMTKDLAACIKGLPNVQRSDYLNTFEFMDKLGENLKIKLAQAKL
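IDH1-R132H (0.5 ug/mL) preincubated 30 min with compound, then NADPH (0.016 mM) and alpha-KG (2 mM) added; 80 min at RT, pH 7.5. Remaining NADPH coupled via diaphorase/resazurin to fluorescence (540/590 nm); concentration-response curves normalized to no-enzyme control.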
Pin1 inhibitor = qHTS Assay to Find Inhibitors of Pin1 | AID 504891, 2011 | Pin1 FP peptide displacement, HiFluor488, 10 min | Potency, µM (top dose mostly 115 µM), without a hit: at the highest dose activity, negative = inhibition, usual class: inhibitors | 390,000 tested, 0.009% active; active = well fitted inhibition curve with a large enough effect in the polarisation, with a control signal flat, not every such curve was filed as active; inconclusive = small, poorly fitted or top-dose-only effect, or effect the other way, or a change in a side signal; inactive = no such curve, though single readings can be large or run the other way; the % refers to the polarisation; also: potency is read from the fitted curve at half-maximal effect; % is scaled to controls: 0 for no effect and ±100 for the full control effect
Target sequence (Q13526 whole entry, looked up): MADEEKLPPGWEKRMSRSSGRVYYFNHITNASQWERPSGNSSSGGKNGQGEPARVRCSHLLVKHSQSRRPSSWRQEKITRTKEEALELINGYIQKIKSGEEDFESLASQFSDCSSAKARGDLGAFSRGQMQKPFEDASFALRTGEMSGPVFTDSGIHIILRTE
LDHA inh = qHTS assay for inhibitors of human lactate dehydrogenase. L-lactate dehydrogenase A chain (Homo sapiens), P00338. purified LDHA, NADH/diaphorase-resazurin fluorescence; hits give low values. activity change, % (values are at about 110 or 230 µM). 480,000 tested, 0.15% active. AID 1347041, 2019; in the data active = activity change below about -30%; inconclusive = mostly about -25% to -30%;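 also: plate controls were DMSO wells for no effect and wells without enzyme for full effect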
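LDH5 2 nM; NADH 0.06 mM, pyruvate 0.2 mM; 200 mM Tris pH 7.4, EDTA, Tween-20; 5 min RT. Detection: diaphorase 0.133 mg/mL + resazurin 37 µM, fluorescence ex540/em590 at 0 and 20 min; normalized to enzyme-free and DMSO wells.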
Vif-APOBEC3F blk = qHTS for Inhibitors of Vif-A3F Interactions: qHTS; Potency, µM (top dose mostly 46.1 µM), for inactives: at the highest dose activity, negative = active; HeLa A3F-eYFP + Vif (tagged APOBEC3F with the HIV-1 protein that degrades it), YFP fluorescence increase; 390,000 tested, 0.2% active; AID 602313, 2012; also: potency is read from the fitted curve at half-maximal effect; % of control where 0% means no effect; nearly all actives have a fitted effect of over 65% in size
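Fluorescence increase (Ex 488/Em 500-530) after overnight compound treatment at 37 deg C flags inhibition of Vif-driven A3F-eYFP loss in stable HeLa A3F-eYFP/Vif cells seeded overnight beforehand.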
Vif-APOBEC3G blk = qHTS for Inhibitors of Vif-A3G Interactions: qHTS | DNA dC->dU-editing enzyme APOBEC-3G (Homo sapiens), Q9HC16 | HeLa A3G-eYFP + Vif (tagged APOBEC3G with the HIV-1 protein that degrades it), YFP fluorescence, overnight | Potency, µM (series often up to 46.1 µM), for inactives: at the top dose activity, negative = active, usual class: inhibitors | 410,000 tested, 0.076% active; also: potency is read from the fitted curve at half-maximal effect; % is scaled to controls: 0 for no effect and ±100 for the full control effect; nearly all actives have a fitted effect of over 60% in size
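HeLa cells stably expressing Vif and C-terminally eYFP-tagged A3G, seeded overnight at 37 deg C, then exposed to compound by pintool overnight at 37 deg C. Rise in yellow fluorescence (Ex 488/Em 500-530, Acumen) marks blocked Vif-driven A3G degradation.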
IDH1 autofl = qHTS for Inhibitors of mutant isocitrate dehydrogenase 1 (IDH1): Cherrypicks Autofluorescence Interference; inhibition of signal, % at 51.2 µM; shares compounds with mIDH1 inhibitor; Resorufin detection reagent fluorescence interference, cell-free; 750 tested, under 10 active;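 also: 0% = wells with normal resorufin and full inhibition = wells lacking resorufin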
IDH1 WT = qHTS for Inhibitors of mutant isocitrate dehydrogenase 1 (IDH1): Cherrypicks in WT IDH1; AID 623995, 2012; shares compounds with mIDH1 inhibitor; WT IDH1 enzyme, NADPH diaphorase/resazurin fluorescence; 750 tested, 9% active; Potency, µM (top dose mostly 115 µM), for the others: at the highest dose activity change, negative = inhibition, actives largely listed as inhibitors;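 also: potency is read from the fitted curve at half-maximal effect; 0% = full WT IDH1 enzyme control and full inhibition = no enzyme wells; nearly all actives have a fitted effect of over 55% in size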
Target sequence (O75874 whole entry, looked up): as the sequence (O75874 whole entry R132H, stated change not applied) above, with H132R counted along it
mIDH1 confirm = qHTS for Inhibitors of mutant isocitrate dehydrogenase 1 (IDH1): Confirmation of Cherrypicks; shares compounds with mIDH1 inhibitor; IDH1 R132H enzyme, NADPH diaphorase/resazurin fluorescence; Potency, µM (top dose mostly 76.6 µM), without a hit: at the highest dose activity change, negative = inhibition, usual class: inhibitors; 750 tested, 83% active; AID 624002, 2012; also: potency is read from the fitted curve at half-maximal effect; nearly all actives have a fitted effect of over 50% in size
* marks the source's active call; other numbers are inactive results; i = inactive; ? = inconclusive; · = no result given. Unless noted, calls follow the shape of the dose curve; as a rule, active = well fitted curve in the direction sought with a large enough effect; inconclusive = small, poorly fitted or top-dose-only effect, or another doubt; inactive = no such curve, though single readings can be large; an effect the other way counts as inactive or inconclusive.

SMILES | Tb PGK inh | mIDH1 inhibitor | Pin1 inhibitor | LDHA inh | Vif-APOBEC3F blk | Vif-APOBEC3G blk | IDH1 autofl | IDH1 WT | mIDH1 confirm
CCOC(=O)CN1C(=O)S/C(=C/c2ccc(N3CCCCC3)o2)C1=O | -8% | 10% | ? | 1 | 32µM* | 6% | · | · | ·
CCc1ccc(S(=O)(=O)/N=C2\C=C(Nc3ccc(O)cc3)C(=O)c3ccccc32)cc1 | ? | 12% | -7% | 37 | 4% | 8% | · | · | ·
CCOc1ccc(-c2cc3nc(C4CCN(C(=O)OC(C)(C)C)CC4)c(C(=O)Nc4c(C)cccc4C)cn3n2)cc1 | -13% | -7% | 55% | -8 | -1% | -2% | · | · | ·
CSC1=NC(=O)/C(=C/c2ccc(SC)cc2)S1 | -1% | 35µM* | 57% | -6 | -2% | -1% | -3 | 71µM* | 40µM*
CC(=O)Nc1sc2c(c1C#N)CCN(Cc1ccccc1)C2 | i | -3% | -16% | -5 | -8% | 1% | · | · | ·
Cc1ccc(C(C(=O)NC2CCCCC2)N(Cc2ccco2)C(=O)Cc2c[nH]c3ccccc23)o1 (configuration not stated) | 0% | ? | 21% | -2 | -1% | -1% | 4 | 5% | 10µM*
Cc1ccc(C)c(S(=O)(=O)c2cn(C)c3cc(N4CCCCC4C)c(F)cc3c2=O)c1 (configuration not stated) | -5% | ? | 21% | 8 | 1% | 1% | 4 | 3% | 16µM*
CC(=O)NC1C(=O)N(CCN2CCOCC2)c2ccc(F)cc21 (configuration not stated) | · | ? | -6% | 2 | 0% | 1% | · | · | ·
CCOc1ccc(NC(=O)CSc2nc(-c3cccs3)cc(C(F)(F)F)c2C#N)cc1 | 7% | 0% | 10% | 0 | 0% | 0% | · | · | ·
CC(C)NC(=O)Nc1c(NC2CCCC2)c2ccccc2oc1=O | · | · | · | -5 | · | · | · | · | ·
CCCCn1c(-c2ccc(C)cc2)c(C)n2c3c(=O)n(C)c(=O)n(C)c3nc12 | i | ? | -3% | -3 | 6% | 1% | -8 | -16% | 11µM*
CC(C)(C)C(=O)COC(=O)c1cc(S(N)(=O)=O)ccc1Br | · | · | · | -2 | · | · | · | · | ·
CC(C)C(=O)Nc1ccc2c(C(C(=O)O)N3CCN(C)CC3)c[nH]c2c1 (configuration not stated) | · | · | · | -4 | · | · | · | · | ·
C=CCn1c(SCc2nc3sc(C(=O)O)c(C)c3c(=O)[nH]2)nnc1-c1ccc(C(C)(C)C)cc1 | -17% | ? | -14% | 0 | -8% | -4% | -5 | 2% | 22µM*
COc1cccc(Cn2c(=O)n(-c3cccc(Cl)c3)c(=O)c3c4c(sc32)CN(C(C)=O)CC4)c1 | -9% | ? | 41% | 4 | -12% | -19% | 0 | 14µM* | 14µM*
CC1=NN(c2nc(C)cc(C)n2)C(=O)C1Cc1ccc(Br)cc1 (configuration not stated) | · | · | · | 5 | · | · | · | · | ·
C=CCC(C)(NCc1ccccc1)c1cccs1 (configuration not stated) | · | · | · | 11 | · | · | · | · | ·
O=C(NCC(c1ccco1)N1CCCC1)c1cc2ccccc2oc1=O (configuration not stated) | · | · | · | -5 | · | · | · | · | ·
C=CCOc1ccc(Br)cc1/C=C1/SC(=Nc2ccc(C(=O)O)cc2)NC1=O | ? | 52µM* | 60% | -5 | -4% | 0% | 9 | 71µM* | 28µM*
COc1ccc(Br)cc1/C=N/NC(=O)c1nc(-c2ccccc2)n2c1CCCCC2 | -1% | ? | 11% | -1 | -6% | -4% | 3 | 1% | ?
COc1ccc(C2c3c(-c4ccccc4)n[nH]c3C(=O)N2c2ccc(C(=O)O)cc2)cc1 (configuration not stated) | 8% | 52µM* | 0% | -3 | -9% | 0% | 11 | ? | 45µM*
CCOC(=O)c1ccc(N2C(=O)c3n[nH]c(C)c3C2c2ccccc2OC)cc1 (configuration not stated) | -11% | ? | ? | -1 | -9% | -4% | -6 | -2% | 35µM*
O=C(NCCc1cccs1)C1CCN(c2ccc(C(F)(F)F)cn2)CC1 | · | · | · | -31* | · | · | · | · | ·
Cc1oc2c(C)c3oc(=O)c(CCC(=O)O)c(C)c3cc2c1-c1ccccc1 | -7% | 23µM* | ? | -12 | -14% | 1% | 0 | 50µM* | 13µM*
CCc1ccc(C2c3c(-c4ccccc4)n[nH]c3C(=O)N2c2ccc(C(=O)O)cc2)cc1 (configuration not stated) | -13% | 35µM* | -10% | -10 | -10% | 2% | -5 | 25µM* | 7.1µM*
SMILES | Tb PGK inh | mIDH1 inhibitor | Pin1 inhibitor | LDHA inh | Vif-APOBEC3F blk | Vif-APOBEC3G blk | IDH1 autofl | IDH1 WT | mIDH1 confirm
Cc1cccc(C(=O)Nc2ccccc2SCC(=O)Nc2ccc(C)c(Cl)c2)c1 | -4% | -1% | 8% | -5 | -9% | 1% | · | · | ·
O=C1/C(=C\c2ccc(Cl)c(Cl)c2)CN(C(=O)CCN2CCOCC2)C/C1=C/c1ccc(Cl)c(Cl)c1 | 5% | ? | 7% | -5 | 1% | ? | -4 | -4% | 28µM*
C[C@H]1CN([C@@H](C)CO)C(=O)c2cccc(NS(=O)(=O)c3ccc(Cl)cc3)c2O[C@@H]1CN(C)CC1CCCCC1 | 10% | 45µM* | -1% | -3 | -3% | -2% | -4 | 4% | 32µM*
CCCCC(NC(=O)CCc1c(C)c2cc3c4c(oc3c(C)c2oc1=O)CCCC4)C(=O)O (configuration not stated) | 5% | 46µM* | ? | 0 | -4% | -1% | -8 | -7% | 25µM*
O=S(=O)(Nc1ccc(F)cc1)c1ccc(-c2cnc(C3CC3)o2)cc1 | · | · | · | -1 | · | · | · | · | ·
CCSc1sccc1C1C(C#N)=C(N)N(c2cccnc2)C2=C1C(=O)CC(C)(C)C2 (configuration not stated) | -5% | 58µM* | 1% | 6 | 4% | 1% | -3 | -6% | 28µM*

Compound activity as filed in PubChem.
